We go through 88 compounds from PubChem BioAssay AID652257 (The Scripps Research Institute Molecular Screening Center, 2013).

The whole screen tested about 370,000 compounds, of which about 4,800 (1.3%) were called active. Only a selection was taken, and actives are over-represented in it overall. Unmarked numbers belong to inactive results.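 How the source made its calls: active means inhibition above about 21% made by adding two undisclosed values (limit read from the data); inactive means the rest.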

Sequence of Protein arginine N-methyltransferase 1 (Homo sapiens) (Q99873 whole entry, looked up): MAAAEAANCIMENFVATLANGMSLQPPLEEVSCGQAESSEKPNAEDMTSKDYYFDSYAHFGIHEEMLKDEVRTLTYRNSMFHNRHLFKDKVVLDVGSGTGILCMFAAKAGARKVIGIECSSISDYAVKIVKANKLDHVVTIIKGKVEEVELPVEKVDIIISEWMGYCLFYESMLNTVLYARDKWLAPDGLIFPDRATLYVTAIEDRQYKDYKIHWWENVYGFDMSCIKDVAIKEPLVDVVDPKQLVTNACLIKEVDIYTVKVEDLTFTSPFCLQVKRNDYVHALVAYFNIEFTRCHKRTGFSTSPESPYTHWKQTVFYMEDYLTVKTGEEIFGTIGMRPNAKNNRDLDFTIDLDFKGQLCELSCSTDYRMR

The experiment addresses Protein arginine N-methyltransferase 1 (Homo sapiens) (UniProt Q99873). Put plainly: PRMT1 methyltransferase inhibitors, primary screen, biochemical, fluorescence polarization (AID 652257). To be noted: recombinant PRMT1, activity-based probe fluorescence polarization; at 2.79 µM; active compounds read high.
`Cc1c(C(C)CCCO)oc(=O)c2c1Oc1c(C)c(C(C)C[C@@H](C)O)oc(=O)c1C2` (stereo partly drawn): the inhibition is 1.8%.
In the case of `CC(=O)N1CC(C)c2scc(C)[n+]2-c2ccccc21` (stereo not drawn), the inhibition is 53.9% (active).
Next, `O=C(Nc1ccc(F)cc1)c1cccnc1N1CCOCC1`: 0.36%; `CC1(C(=O)NCc2ccc3c(c2)OCO3)CCN1C(=O)Cc1cccc2ccccc12` (stereo not drawn): 24.5% (active); `O=C(NC(=S)Nc1cccc(-c2ccc(CO)o2)c1)c1cccs1`: 21.4% (active).
For `O=S(=O)(c1ccccc1)N1CCC(c2nc3ccccc3o2)CC1` the value was -3.15%.
Take `NC(=O)C1(N2CCCCC2)CCN(C2CC(=O)N(Cc3ccc(N4CCCC4=O)cc3)C2=O)CC1` (stereo not drawn): the inhibition was 41.5% (active).
Turning to `Cc1ccc(S(=O)(=O)N2CCN(C)CC2)cc1C(=O)NC1CCCCC1`, the inhibition is 3.5%.
As to `O=C(CN(c1cc(C(F)(F)F)ccc1Cl)S(=O)(=O)c1ccccc1)NCc1cccnc1`, the inhibition is 0.93%.
For `Nc1nnc(SCC(=O)NCC(=O)Nc2ccc(F)c(F)c2F)s1` the value was 0.28%; for `COc1ccc(OCCCC(=O)Nc2nnc(C3CCCO3)s2)cc1` (stereo not drawn), 2.04%; for `Cc1ccc(CN2CCCCC(NC(=O)C3CCCCC3)C2=O)cc1` (stereo not drawn), -3.29%.
Take `O=C(NCc1ccc(Cl)cc1)C1CCCN(c2nc3ccccc3o2)C1` (stereo not drawn): the inhibition is 4.6%.
Next, `CN(C)S(=O)(=O)c1cccc(-c2nn(-c3ccccc3)cc2/C=C2\SC(=S)N(CC(=O)O)C2=O)c1`: 28.2% (active); `CC(C)[C@@H](NC(=O)OC(C)(C)C)C(=O)NCC1CCC(C(=O)N[C@@H](Cc2ccccc2)C(=O)O)CC1` (stereo partly drawn): 2.79%; `CCOC(=O)[C@]12CCCC3=C1N(CCC3)C(=O)[C@@H](CC(=O)N1CCSCC1)C2`: -9.78%.
Next, `CCOc1ccc(NC(=O)C(C)N2C(=O)c3ccccc3C2=O)cc1` (stereo not drawn): -1.49%.
For `COCCNC(=S)Nc1cc(S(=O)(=O)N2CCOCC2)ccc1N1CCCCC1`, the inhibition is 29.6% (active).
With `COc1ccc(NC(=O)C(C)SCc2ccccc2)cc1` (stereo not drawn), the inhibition was 1.07%.
Next, `COc1cccc(/C=C/C(=O)OCC(=O)N2CCCc3ccccc32)c1`: -0.48%; `Cc1ccc(S(=O)(=O)NCCC(c2ccccc2)c2ccccc2)cc1C(=O)O`: -5.2%.
Next, `O=C(CN1CCC(NC(=O)NCc2ccccc2)CC1)Nc1ccc2c(c1)OCCO2`: 2.96%; `COc1ccc(CNC(=O)CCC(=O)Nc2nnc(C(C)C)s2)cc1`: 6.7%.
Take `CCOC(=O)c1ccc(N2C(=O)CC(Sc3nc(O)c(CC)c(=O)[nH]3)C2=O)cc1` (stereo not drawn): the inhibition was -0.27%.
Take `O=C(COC(=O)c1ccccc1C(=O)N1CCN(c2ccccc2)CC1)NCc1ccccc1`: the inhibition is 12.8%.
Next, `CN1c2ccc(C=O)c3c(C=O)ccc(c23)N(C)C1(C)C`: 68.8% (active); `CCOc1ccc(-n2c(SCC(=O)Nc3cc(C)c(NC(=O)c4ccccc4)cc3OC)nnc2-c2cccs2)cc1`: 2.3%; `CCCCN1CCN(C(=O)c2ccc3c(c2)NC(=O)C(C)(C)O3)CC1`: -4.36%.
Next, `CC(=O)N1CCc2cc(S(=O)(=O)NCCC(=O)N3CCCC3)ccc21`: 0.09%; `COc1ccccc1NC(=O)COC(=O)COc1ccccc1F`: -0.97%; `COC(=O)C1=C[C@@H](C(=O)OC)[C@@H]2C3=C(C(=O)[C@]2(C)NC(=O)c2ccccc2)[C@H](C)n2c(=O)n(C)c(=O)n2[C@@H]3C1`: 1.61%.
In the case of `CCN(C(=O)c1ccc(Br)cc1)c1ccccc1`, the inhibition was -3.92%.
Next, `CN(CCc1ccccc1)C(=O)Cn1nc(-c2ccccc2)ccc1=O`: -1.41%; `Cc1ccc(OCC(=O)Nc2ccc(C(=O)O)cc2NC(=O)COc2ccc(C)c(C)c2)cc1C`: -0.54%.
With `Cc1ccccc1CN1CCCCC(NC(=O)Nc2ccccc2F)C1=O` (stereo not drawn), the inhibition is -0.07%.
For `Cc1cc(C)c(NC(=O)CN2CCOCCOCCOCCOCC2)c(C)c1`, the inhibition was -1.78%.
With `CCc1ccc(-n2c(=S)sc3c(=O)n(-c4ccccc4OC)c(=S)[nH]c32)cc1`, the inhibition was 84.4% (active).
Next, `O=S1(=O)c2ccc(Br)cc2OC[C@@H](Cc2ccccc2)N1Cc1cn(Cc2ccco2)nn1`: -6.43%; `COc1ccc(C(=O)NN2C(=O)C3C(c4ccccc4)C=CC(c4ccccc4)C3C2=O)cc1` (stereo not drawn): -3.24%; `Cc1cc(=O)cc(C)[nH]1`: -3.92%.
As for `CCC(=O)OCCCN1C(=O)CCC12CCC(c1ccccc1)CC2` (stereo not drawn), the inhibition is 0.61%.
Next, `O=C(NC1CCC1)c1ccc(C#Cc2cccc(F)c2)c[n+]1[O-]`: -4.9%; `Nc1nc(CC(=O)CSc2ccc(Cl)cc2)nc(Nc2ccc(F)cc2)n1`: -4.39%; `COc1nc(NCc2ccc(Cl)cc2)nc(OC)n1`: -0.93%.
Next, `O=S(=O)(NC1CC1)c1ccc2c3c(cccc13)CC2`: -2.46%; `O=C(O)c1ccccc1CSc1nc2ccccc2s1`: 40.8% (active).
For `COc1cc(Cl)cc(C2NC(=O)NC(C)=C2C(=O)NCc2ccccc2)c1O` (stereo not drawn), the inhibition was 0.85%.
For `CCCNC(=O)Nc1ccc2c(c1)C(=O)N(C)[C@H]1CC[C@H](CC(=O)NCC3CCCCC3)O[C@@H]1CO2` the value was 1.64%; for `COc1ccc(NC(=O)CN(C)C(=O)c2cc(C)oc2C)cc1`, -0.84%.
Next, `COc1ccc(N(C)C(=O)C2CCN(S(=O)(=O)c3cccc4nsnc34)CC2)cc1`: -1.3%; `Cc1cc(NC(=O)C(C)SCC(=O)Nc2cccc(S(=O)(=O)N3CCCCCC3)c2)no1` (stereo not drawn): 71.1% (active).
For `CCOC(=O)C(C)n1nc(-c2ccccc2)c2ccccc2c1=O` (stereo not drawn) the value was -2.85%; for `O=C(Oc1ccc(Br)cc1C(=S)N1CCOCC1)c1cccc([N+](=O)[O-])c1`, 5.11%; for `C[C@H](C(=O)N(C)c1ccccc1)[C@@H](O)c1ccc2ccccc2c1`, 6.67%.
As for `COCCn1c(SCC(=O)Nc2cc(Cl)ccc2OC)nc2c(c1=O)SC(C)C2` (stereo not drawn), the inhibition is -2%.
Turning to `Nn1c(SCC(=O)N2c3ccccc3Sc3ccccc32)nnc1-c1n[nH]c2c1CCC2`, the inhibition was 5.44%.
Consider `C=CS(=O)c1sc(Cl)c(N2CCOCC2)c1[N+](=O)[O-]` (stereo not drawn), for which the inhibition is 73.1% (active).
Consider `O=C(CSc1nc2ccccc2nc1N1CCCCC1)N1CCN(S(=O)(=O)c2cccc([N+](=O)[O-])c2)CC1`, for which the inhibition was 0.86%.
Next, `Cc1ccc(OCC(=O)c2cc(C)n(Cc3ccco3)c2C)c([N+](=O)[O-])n1`: 1.18%; `O=C(NC1CCC1)c1ccc(C#CC2CC2)cn1`: -0.43%; `C=CC1=C(C(=O)O)N2C(=O)[C@@H](NC(=O)/C(=N\OCC(=O)O)c3csc(N)n3)[C@H]2SC1`: 23.7% (active).
Turning to `Clc1cccc(-c2nc3nc4ccccc4nc3n2Cc2ccco2)c1`, the inhibition is 34.2% (active).
For `O=[N+]([O-])c1ccc(NC(=S)N2CCN(c3ccccn3)CC2)cc1` the value was -0.91%; for `CCC(NC(=O)C1C2C=CC3(CN(Cc4ccccc4)C(=O)C13)O2)c1ccccc1` (stereo not drawn), 2.19%.
For the compound `CN(C(=O)COC(=O)c1cc(-c2ccco2)nc2ccccc12)C1CCS(=O)(=O)C1` (stereo not drawn), the inhibition was 21.6% (active).
Turning to `O=C(Oc1ccccc1Cl)c1ccc(N2CCOCC2)c([N+](=O)[O-])c1`, the inhibition was -1.29%.
Consider `COC(=O)c1cccc(Cn2ccc3ccc(-c4ccc5ccn(C(=O)c6ccccc6C)c5c4)cc32)c1`, for which the inhibition was 1.92%.
Next, `COc1ccc(N/N=C2/CCCCC2=O)cc1`: 32.7% (active); `CCN(C(=O)CSc1nnc(-c2ccc(OC(F)F)cc2)n1N)C1CCS(=O)(=O)C1` (stereo not drawn): -3.24%.
Next, `CC1=C(C(=O)N(C)C)CC(CC(=O)NCCN2CCOCC2)C(=O)N1Cc1ccccc1` (stereo not drawn): -1.74%; `O=C(Nc1ccc(N2CCOCC2)c(Cl)c1)c1ccc(S(=O)(=O)N2CCOCC2)cc1`: 1.99%; `CCOC(=O)c1ccn(-c2nc(-c3ccco3)cc(C(F)(F)F)n2)n1`: 3.19%.
Regarding `CC(=O)NC(CC(=O)Nc1nc(-c2ccccc2)c(C(C)=O)s1)c1ccccc1` (stereo not drawn), the inhibition was 1.97%.
As to `Oc1c(C=Nc2cccc3nsnc23)ccc2ccccc12`, the inhibition is 27.2% (active).
Next, `S=c1[nH]c2ccccc2c2ccccc12`: 13.6%; `O=C(c1ncn2c1c(=O)[nH]c1ccccc12)N1CCc2ccccc2C1`: -1.56%; `CCOc1cc(/C=N/n2cnnc2)c(Br)cc1O`: 4.53%.
Next, `Nn1c(SCC(=O)Nc2cccc3ccccc23)nnc1-c1cc(-c2ccc(F)cc2)n[nH]1`: 2.17%.
Next, `N#Cc1ccc(C(C(=O)NCc2ccccc2)n2c(=O)c(-c3ccco3)nc3ccccc32)cc1` (stereo not drawn): 20.9%.
In the case of `Cc1ccc(C(NC(=O)N2CCCC2)C(Cl)(Cl)Cl)cc1F` (stereo not drawn), the inhibition is -0.94%.
For the compound `O=C(COc1cc(Cl)c(Cl)cc1Cl)NCCc1ccccn1`, the inhibition is -6.02%.
For `CCN(CC)CCCC(C)n1c2nc(=O)[nH]c(=O)c-2nc2cc(Cl)ccc21` (stereo not drawn) the value was 161% (active); for `COC(=O)c1cc(S(=O)(=O)N2CCN(c3ccccc3C)CC2)cn1C`, -0.8%.
For the compound `COC(C[C@@H](O)[C@H](C)[C@H](O)COCc1ccccc1)OC`, the inhibition is -0.18%.
`Cc1cc(/C=N/Nc2ccc([N+](=O)[O-])cn2)c(C)n1-c1cccc(C(=O)O)c1`: the inhibition is 23.6% (active).
Next, `O=S(=O)(NCC1OCCc2ccccc21)c1ccccc1` (stereo not drawn): 1.74%; `CC(=O)OC1CCC2C3CCC4=C(CC(F)C(=O)C4)C3CCC12C` (stereo not drawn): -4.66%.
As for `OCCn1c(-c2ccccc2)csc1=Nc1ccccc1`, the inhibition is 63.9% (active).
